The whole screen tested about 320,000 compounds, of which about 2,200 (0.69%) were called active.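 How the source made its calls: active means inhibition above the mean of all tested compounds plus 3 SD, cutoff set per campaign (cut at about 30% in these data); inactive means the rest.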 Only a selection was taken, and actives are over-represented in it overall.
Biological target: Bcl-2-like protein 1 (Homo sapiens) (UniProt Q07817)
Test: Bcl-xL/Bim BH3 interaction blockers – biochemical, fluorescence polarization, HTS, primary screen (AID 2129);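 further: 0% = DMSO wells and 100% = unlabeled Bim-BH3 peptide competitor; inhibitors lower millipolarization by displacing the labeled peptide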
Details: GST-Bcl-xL / FITC-Bim BH3 peptide fluorescence polarization; at 10.9 µM; active compounds read high

Sequence of Bcl-2-like protein 1 (Homo sapiens) (Q07817 whole entry, looked up): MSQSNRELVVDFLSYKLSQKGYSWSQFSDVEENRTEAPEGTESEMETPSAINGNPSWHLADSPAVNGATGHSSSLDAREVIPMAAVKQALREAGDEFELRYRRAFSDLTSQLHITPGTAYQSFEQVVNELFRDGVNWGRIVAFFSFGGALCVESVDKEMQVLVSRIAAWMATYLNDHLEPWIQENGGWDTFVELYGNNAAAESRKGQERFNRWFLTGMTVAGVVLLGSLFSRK

inhibition, active:
O=C(COC(=O)Cn1cnc2ccccc21)Nc1cccc2c1C(=O)c1ccccc1C2=O 137%
Oc1ccc2ccccc2c1N=Nc1nccs1 54.3%
COc1cc(C(=O)NCc2ccc3c(c2)cc(C)n3C)cc(OC)c1OC 33.2%
Nc1cc(N2CCCCCC2)c2nonc2c1[N+](=O)[O-] 53.6%
COc1ccc(Nc2nc(-c3cccnc3)nc3ccccc23)cn1 118%
CN(C(=O)COC(=O)c1cc(-c2ccco2)nc2ccccc12)C1CCS(=O)(=O)C1 (stereo not given) 38.9%
O=C(Cc1nc2ccccc2[nH]c1=O)c1ccc(Cl)cc1 34.1%
Cc1cccn2c(=O)c3cc(C(=O)NCCN4CCOCC4)c(=N)n(Cc4cccnc4)c3nc12 48.6%
Cc1c(-c2ccccc2)cn2c1-c1ccc(C)n1CC2 31.6%
O=c1[nH]c(=S)[nH]c2[nH]c(=S)[nH]c12 44%
CCOC(=O)c1c(C)oc2cc(Sc3ccccc3)c(O)c(O)c12 39%
Cc1ccc(C(=O)N/N=C\c2cc(Br)c(Br)o2)cn1 39.1%

inhibition, inactive:
Cc1ccccc1CSCCNC(=O)c1ccc(Cl)c(S(=O)(=O)N2CCOCC2)c1 3%
Cc1ccc(C(=O)N2CCCC2)c(F)c1F 8.05%
CCOC(=O)[C@@H]1[C@H]2COc3cc(OC)ccc3[C@@H]2N2C(=O)N(c3cccc(C)c3)C(=O)[C@@]12C 3.42%
COc1cc(/C=C2\CCCc3c2nc2ccccc2c3C(=O)O)cc(Cl)c1O 9.54%
Cc1ccc([N+](=O)[O-])c(OCCCNCC(C)O)c1 (stereo not given) 8.16%
O=C1c2ccccc2C(=O)c2c1cccc2N1CCN(C/C=C/c2ccccc2)CC1 20.9%
CCOCCCNc1nc(-c2ccccc2)nc2ccccc12 1.72%
CCOc1ccc(C(=O)NC(C(=O)NCc2ccccn2)C(C)C)cc1 (stereo not given) -3.49%
[O-][n+]1c2c(nn1-c1ccc(Cl)c(Cl)c1)-c1nonc1CC2 -0.16%
Cc1ccc(NS(=O)(=O)c2ccc3c(c2)NC(=O)CO3)cc1 0.04%
COc1ccc(CNc2nnnn2C)cc1 -1.64%
Cc1ccccc1-n1c(SCC(=O)Nc2cccc3ccccc23)nc(O)cc1=O -0.46%
O=C(COC(=O)c1cccc(Br)c1)Nc1cccc2c1C(=O)c1ccccc1C2=O 13.1%
Cc1ccc(C(=O)NC(=S)Nc2ccccc2C)cc1 2.65%
O=[N+]([O-])c1ccc(F)cc1Oc1nc(-c2cccnc2)nc2ccccc12 3.63%
CCn1c(SCc2ccccc2)nc2cc(OC)c(OC)cc2c1=O 3.12%
Cc1nc2cc(NC(=O)NCc3ccccc3)ccc2o1 -3.22%
Cc1cccc[n+]1CC(=O)c1ccccc1 2.8%
O=c1[nH]n2c(-c3ccccc3)nc(O)c2c2ccccc12 -0.91%
COc1cc(OC)cc(-c2c(-c3cccs3)c3cc(-c4ccc(OC)cc4F)ccc3n2C)c1 -0.84%
O=C1N[C@@H](Cc2ccccc2)C(=O)N2[C@H]1C[C@]1(Br)c3ccccc3N(S(=O)(=O)c3ccccc3)[C@H]21 10.4%
Cc1nn2c(c1-c1ccccc1)N=C(c1ccco1)CC2c1ccccc1 (stereo not given) 3.95%
NC(=O)COC(=O)c1ccc2c(c1)C(=O)N(Cc1ccco1)C2=O 4.63%
CN1C(C)(C)CC(NC(=O)CCC(=O)NC2CC(C)(C)N(C)C(C)(C)C2)CC1(C)C 2.66%
O=C(CNC(=O)c1ccc(F)cc1)c1ccccc1 -1.14%
COc1ccccc1/C=C/C=N/n1c(-c2ccc(Cl)cc2Cl)n[nH]c1=S -7.95%
CC1CCCN(C(=O)c2cc(-c3ccco3)nc3ccccc23)C1 (stereo not given) 2.8%
COc1cccc(-c2nc(CS(=O)CC(=O)NCc3ccc(F)cc3)c(C)o2)c1 (stereo not given) 7.05%
CCOc1cc(/C=C/C(=O)OCC(=O)NCCN2C(=O)CSC2=O)ccc1OCC(C)C -5%
CC1CCN(C(=O)COC(=O)c2cc(S(=O)(=O)N3CCOCC3)ccc2Cl)CC1 -2.49%
CSc1ccc(CN(C)CC(=O)NCc2ccc(F)cc2)cc1 5.75%
COc1cc2nc(CN(C)Cc3ccc(F)cc3)[nH]c(=O)c2cc1OC -1.08%
Cc1ccc(C(=O)CCC(=O)N(C)CC(=O)Nc2c(Cl)cccc2Cl)cc1 -0.97%
CC(=O)C[C@@H](O)CC(=O)[C@H]1OC(=O)CCCCCCc2ccccc21 0.52%
COc1ccc2c(c1)CCc1cn3ncc(C#N)c3nc1-2 5.65%
Cc1ccc(NC(=O)CSc2nc(=O)n(CCN(C)C)c3c2CCCC3)c(C)c1 0.09%
O=c1c2cc(-c3ccccc3)sc2nc2n1N=C(c1cccs1)CS2 7.98%
Nc1nc(NCC(=O)O)nc(N2CCCCCC2)c1[N+](=O)[O-] -0.96%
Cc1cc(S(=O)(=O)NCc2ccccn2)c(Cl)cc1Cl 4.73%
CNC(C)C#Cc1ccc2sc3cc(OC)c(OC)cc3c(=O)c2c1 (stereo not given) 0.94%
CCCCC1S/C(=N/N=C/c2cccs2)NC1=O (stereo not given) 8.02%
Cc1ccc2nc(N3C(=O)C(O)=C(C(=O)c4ccco4)C3c3cccc(O)c3)sc2c1 (stereo not given) 2.1%
Cc1ccccc1N1C(=O)C2ON(c3ccccc3)C(c3ccncc3)C2C1=O (stereo not given) 4.04%
O=C1COc2ccc(C(=O)CSc3ccc(Br)cc3)cc2N1 1.67%
CCc1nnc(SCc2cccc(F)c2)nc1CC 1.39%
Cc1c(CCO)c(=O)n(-c2ccccc2)n1S(=O)(=O)c1ccc(F)cc1 9.16%
O=C1CCC(=O)N1c1ccc(NCCc2ccccc2F)c([N+](=O)[O-])c1 4.81%
COc1ccccc1C(=O)N/C(=C/c1ccc2c(c1)OCO2)C(=O)Nc1cccc(C(=O)O)c1 8.09%

Reference: PubChem BioAssay AID2129 (The Scripps Research Institute Molecular Screening Center, 2009)
